Laboratory results as given in PubChem BioAssay (NCATS).
Inconclusive results are not listed. A call without a number means that no potency is given here. The source made the active and inactive calls. Calls follow the shape of the dose curve; as a rule, active = well fitted inhibition curve with a large enough effect; inconclusive = small, poorly fitted or top-dose-only effect; inactive = no such curve, though single readings can be large or run the other way. Peptide text beside a SMILES is read from it.
Potency is read from the fitted curve at half-maximal effect.

Assay: S16 Schwann cell PMP22 intronic element firefly luciferase assay (AID 624032); also: nearly all actives have a fitted effect of over 30% in size
Conditions: S16 rat Schwann cells, PMP22 element FLuc, 24 h; series mostly up to 57.5 µM
Excerpt: Charcot-Marie-Tooth-Association [CMTA]
National Center for Advancing Translational Sciences [NCATS]
Charcot-Marie-Tooth (CMT) disease was first characterized by Jean-Martin Charcot and Pierre Marie in France and, independently, by Howard Henry Tooth in England in 1886. CMT is one of the most common inherited neurological diseases, affecting approximately 1 in 2,500 Americans. […] The most prevalent type of CMT is known as CMT1A and caused by a duplication of the PMP22 gene which leads to over-expression of this protein. PMP22 is a glycosylated intrinsic membrane protein accounting for 2-5% of the myelin protein content, and its over-expression results in demyelination and subsequently axonal loss.
A pair of cellular transcription-based assays was developed in the S16 rat Schwann cell lines (Hai, M., et al., 2002) stably transfected with orthogonal reporters - firefly luciferase (Fluc) and beta-lactamase (beta-Lac) - whose expression is driven by an intronic regulatory element of the PMP22 gene (Jones, E.A., et al., 2011) to recapitulate endogenous expression of PMP22. The current assay employs Fluc to report on PMP22 expression. A comprehensive library of approved drugs, the NCGC Pharmaceutical Collection (Huang, R., et al., 2011), was screened in the cross-validating platform of the orthogonal reporter assays to identify drug modulators inhibitory towards PMP22 expression.
A set of counter-screens was devised to address non-specific activity of the library. An ATP-dependent CellTiter-Glo assay (developed by Promega Corp) was utilized to control cell viability. In addition, biochemical Fluc enzyme assay was performed to assess direct inhibition of the Fluc enzymatic activity.
Hai, M., Muja, N., DeVries, G.H., Quarles, R.H. and Patel, P.I. Comparative analysis of Schwann cell lines as model systems for myelin gene transcription studies. J Neurosci Res, 2002. 69(4): pp 497-508
Huang, R., Southall, N., Wang, Y., Yasgar A., Shinn P., Jadhav, A. , Nguyen, D.-T. and Austin, C.P., The NCGC pharmaceutical collection: a comprehensive resource of clinically approved drugs enabling repurposing and chemical genomics. Sci Transl Med, 2011. 3(80): p. 80ps16.
S16 Schwann cell PMP22 intronic element firefly luciferase assay
The FLuc-expressing S16 cells were seeded in white solid 1536-well plates at between 500-750 cells/4uL in DMEM medium containing 10% FBS, w/o phenol red. After overnight incubation at 37 degree Celsius/5% C02, 23 nL of compounds or DMSO were delivered to each well using a pin tool, followed by 24h-incubation at 37 degree Celsius/5% C02. Then 4 uL ONE-Glo luminescent substrate mix (Promega) was added to each well. Luminescence was measured on a ViewLux plate reader (Perkin Elmer). The % activity was determined by normalizing to the average readings of PTC124 (a positive control) - treated cells relative to DMSO-treated cells (0% Activity). The concentration-effect curves were then classified based on curve quality (r2), response magnitude and degree of measured activity.
For CCCCC/C=C\C/C=C\CCCCCCCC(=O)O, the Potency was “inactive”. With CC(NNC(=O)c1ccccc1)c1ccccc1 (stereo not given) the Potency was “inactive”. With O=C(COc1ccc(Cl)cc1)OCCNC12CC3CC(CC(C3)C1)C2 the Potency was “inactive”. In the case of CC1(C)S[C@@H]2[C@H](NC(=O)[C@@H](NC(=O)N3CCNC3=O)c3ccccc3)C(=O)N2[C@H]1C(=O)O, the Potency is reported as “inactive”. In the case of C#CCOc1ccc2c(C)cc(=O)oc2c1, the Potency is reported as “inactive”. With O=S(=O)(O)O the Potency was “inactive”. In the case of CCCC(=O)O[C@]1(C(=O)CCl)[C@H](C)C[C@@H]2[C@H]3CCC4=CC(=O)C=C[C@]4(C)[C@@]3(F)C(=O)C[C@@]21C, the Potency is reported as “inactive”. With CC(=O)N[C@@H](CC(=O)O)C(=O)N[C@@H](CCC(=O)O)C(=O)O (Ac-Asp-Glu-OH) the Potency was “inactive”. In the case of CO[C@H](C(=O)[C@@H](O)[C@@H](C)O)C1Cc2cc3cc(O[C@H]4C[C@@H](O[C@H]5C[C@@H](O)[C@H](O)[C@@H](C)O5)[C@@H](O)[C@@H](C)O4)c(C)c(O)c3c(O)c2C(=O)[C@H]1O[C@H]1C[C@@H](O[C@H]2C[C@@H](O[C@H]3C[C@](C)(O)[C@H](O)[C@@H](C)O3)[C@H](O)[C@@H](C)O2)[C@H](O)[C@@H](C)O1 (stereo not given in full), the Potency is reported as “inactive”. With CC(C(=O)O)c1ccc(N2Cc3ccccc3C2=O)cc1 (stereo not given) the Potency was “inactive”. In the case of IC(I)I, the Potency is reported as “inactive”. For C=C1C(=CC=C2CCC[C@@]3(C)[C@@H]2CC[C@H]3[C@H](C)CCCC(C)C)C[C@@H](O)C[C@@H]1O, the Potency was 0.0287 µM (active). With O=C(O)CCC(=O)C(=O)O the Potency was “inactive”. For O=C(O)c1cc(O)c2c(c1)[O][Bi][O]2, the Potency was “inactive”. With COc1ccc2c3c1O[C@H]1C[C@@H](O)C=C[C@@]31CCN(C)C2 the Potency was “inactive”. For CCCCC(=O)O[C@]1(C(=O)CO)[C@H](C)C[C@H]2[C@@H]3CCC4=CC(=O)C=C[C@]4(C)[C@@]3(F)[C@@H](O)C[C@@]21C, the Potency was “inactive”. For CC(Cc1ccc(O)c(O)c1)C(C)Cc1ccc(O)c(O)c1 (stereo not given), the Potency was 8.09 µM (active). With C[C@@H]1CCC2[C@@H](C)[C@@H](O)O[C@@H]3O[C@@]4(C)CC[C@@H]1[C@@]23OO4 (stereo not given in full) the Potency was 1.02 µM (active). With CC1=C(/C=C/C(C)=C/C=C/C(C)=C/C=C/C=C(C)/C=C/C=C(C)/C=C/C2=C(C)CCCC2(C)C)C(C)(C)CCC1 the Potency was “inactive”. For Nc1ncnc2c1ncn2[C@@H]1O[C@H](COP(=O)(O)OP(=O)(O)OP(=O)(O)O)[C@@H](O)[C@H]1O, the Potency was “inactive”. With CC(O)CO (stereo not given) the Potency was “inactive”. For COC(F)(F)C(Cl)Cl, the Potency was “inactive”. In the case of C[C@]12CCC(=O)C=C1CC[C@@H]1[C@@H]2[C@@H](O)C[C@@]2(C)[C@H]1CC[C@]2(O)C(=O)COP(=O)(O)O, the Potency is reported as “inactive”. With COC(=O)CCC(=O)CN the Potency was “inactive”. In the case of CC[N+](C)(C)Cc1ccccc1Br, the Potency is reported as “inactive”. With CCOC(C)=O the Potency was “inactive”. In the case of CC1(C)C(C=C(Cl)Cl)C1C(=O)OCc1cccc(Oc2ccccc2)c1 (stereo not given), the Potency is reported as “inactive”. In the case of CC(C)=O, the Potency is reported as “inactive”. For CCCCC(CC)COC(=O)CC(C(=O)OCC(CC)CCCC)S(=O)(=O)O (stereo not given), the Potency was “inactive”. In the case of COC(C(=O)C(O)C(C)O)C1Cc2cc3cc(OC4CC(OC5CC(O)C(O)C(C)O5)C(O)C(C)O4)c(C)c(O)c3c(O)c2C(=O)C1OC1CC(OC2CC(OC3CC(C)(O)C(O)C(C)O3)C(O)C(C)O2)C(O)C(C)O1 (stereo not given), the Potency is reported as “inactive”. With CCCCC(C)(O)C/C=C/[C@H]1[C@H](O)CC(=O)[C@@H]1CCCCCCC(=O)OC (stereo not given in full) the Potency was 0.181 µM (active). With COC(=O)C1=C(C#N)NC(C)=C(C(=O)OC(C)C)C1c1cccc([N+](=O)[O-])c1 (stereo not given) the Potency was 16.1 µM (active). In the case of CCCCCCCCCCCC[n+]1ccc2ccccc2c1, the Potency is reported as 0.907 µM (active). With Cc1c(C)c2c(c(C)c1O)CC[C@@](C)(CCC[C@@H](C)CCC[C@@H](C)CCCC(C)C)O2 the Potency was “inactive”. For CCCCCCCC(=O)O, the Potency was “inactive”. In the case of NC1C2CN(c3nc4c(cc3F)c(=O)c(C(=O)O)cn4-c3ccc(F)cc3F)CC12 (stereo not given), the Potency is reported as “inactive”. With Oc1cc(O)c2c(c1)OC(c1ccc(O)c(O)c1)C(O)C2 (stereo not given) the Potency was “inactive”. In the case of CC(C)(C)NC(=O)[C@@H]1C[C@@H]2CCCC[C@@H]2CN1C[C@@H](O)[C@H](Cc1ccccc1)NC(=O)[C@H](CC(N)=O)NC(=O)c1ccc2ccccc2n1, the Potency is reported as 12.8 µM (active). For CC1=CCC(C(C)(C)O)CC1 (stereo not given), the Potency was “inactive”. For NC(=O)c1ncn(C2OC(CO)C(O)C2O)n1 (stereo not given), the Potency was “inactive”.
